Consider 38 molecules from PubChem BioAssay (NCATS).

For some of these results: Results with a measured potency or affinity are listed apart. Activity calls are given as the source filed them.

As a reminder, the AC50 is the concentration at which the activity in the assay is half-maximal.

The conditions of the first assay: Ebola virus entry reporter assay, green channel fluorescence. A general note: A reporter such as luciferase makes a cellular process visible.
As for `CN1C(=O)CC(C)(c2ccccc2)C1=O` (stereo unspecified), the molecule was classed as inactive.

For `C#Cc1cccc(Nc2ncnc3cc(OCCOC)c(OCCOC)cc23)c1`, the molecule was called inactive.

`Cc1nc(Nc2ncc(C(=O)Nc3c(C)cccc3Cl)s2)cc(N2CCN(CCO)CC2)n1`: the molecule was classed as inactive.

On to `O=C(O)CCNC(=O)c1ccc(N=Nc2ccc(O)c(C(=O)O)c2)cc1`, for which the outcome was inactive.

As for `CC1(C)NC(=O)N(c2ccc([N+](=O)[O-])c(C(F)(F)F)c2)C1=O`, the call was inactive.

With `Nc1ccc(O)c(C(=O)O)c1`, the result was inactive.

Consider `CC(C)NC[C@@H](O)COc1ccc(CC(N)=O)cc1`, for which the outcome was inactive.

In the case of `Cc1ccsc1C(=CCCN1CCC[C@@H](C(=O)O)C1)c1sccc1C`, the molecule was called inactive.

Take `CCCc1cc(=O)[nH]c(=S)[nH]1`: the call was inactive.

In the case of `CN(C)CCC=C1c2ccccc2CCc2ccccc21`, the result was inactive.

With `Nc1cccc2c1CN(C1CCC(=O)NC1=O)C2=O` (stereo unspecified), the call was inactive.

Regarding `CC(c1cc2ccccc2s1)N(O)C(N)=O` (stereo unspecified), the outcome was inactive.

Take `CCC(C)(C)C(=O)O[C@H]1C[C@@H](C)C=C2C=C[C@H](C)[C@H](CC[C@@H]3C[C@@H](O)CC(=O)O3)[C@H]21`: the call was inactive.

For the molecule `COc1cc2nc(N3CCN(C(=O)C4CCCO4)CC3)nc(N)c2cc1OC` (stereo unspecified), the molecule was called inactive.

`CN(N=O)C(=O)N[C@@H]1[C@@H](O)[C@H](O)[C@@H](CO)O[C@@H]1O`: the call was inactive.

With `COc1ccc2nc(S(=O)Cc3ncc(C)c(OC)c3C)[nH]c2c1` (stereo unspecified), the result was inactive.

On to `O=C(CCCCCCC(=O)Nc1ccccc1)NO`, for which the outcome was inactive.

For `CCN(C)C(=O)Oc1cccc([C@H](C)N(C)C)c1`, the result was inactive.

Take `CN/C(=C\[N+](=O)[O-])NCCSCc1ccc(CN(C)C)o1`: the result was inactive.

For `CC(=O)O[C@@]12CO[C@@H]1C[C@H](O)[C@@]1(C)C(=O)[C@H](O)C3=C(C)[C@@H](OC(=O)[C@H](O)[C@@H](NC(=O)OC(C)(C)C)c4ccccc4)C[C@@](O)([C@@H](OC(=O)c4ccccc4)[C@H]21)C3(C)C`, the molecule was called inactive.

Take `N=c1nc(N2CCCCC2)cc(N)n1O`: the molecule was called inactive.

Regarding `C[C@H]1[C@H](NC(=O)/C(=N/OC(C)(C)C(=O)O)c2csc(N)n2)C(=O)N1S(=O)(=O)O` (stereo in doubt), the molecule was called inactive.

Consider `CCN(CC)CCOC(=O)C1(C2CCCCC2)CCCCC1`, for which the outcome was inactive.

For `CCCCc1nc(Cl)c(CO)n1Cc1ccc(-c2ccccc2-c2nn[nH]n2)cc1`, the outcome was inactive.

On to `Nc1nnc(-c2cccc(Cl)c2Cl)c(N)n1`, for which the molecule was called inactive.

As to `Cc1oncc1C(=O)Nc1ccc(C(F)(F)F)cc1`, the call was inactive.

In the case of `CC[C@@H](CO)NCCN[C@@H](CC)CO`, the molecule was classed as inactive.

As for `C#CCN(C)[C@H](C)Cc1ccccc1`, the molecule was called inactive.

On to `CNS(=O)(=O)Cc1ccc2[nH]cc(CCN(C)C)c2c1`, for which the outcome was inactive.

For `C=C[C@H]1CN2CC[C@H]1C[C@@H]2[C@@H](O)c1ccnc2ccc(OC)cc12`, the outcome was inactive.

For the molecule `N[C@@H](Cc1ccc(N(CCCl)CCCl)cc1)C(=O)O`, the result was inactive.

For the molecule `Nc1cc(-c2ccncc2)c[nH]c1=O`, the molecule was called inactive.

Turning to `CNC(=O)c1cc(Oc2ccc(NC(=O)Nc3ccc(Cl)c(C(F)(F)F)c3)cc2)ccn1`, the molecule was called inactive.

Consider `NC(=O)N1c2ccccc2CC(=O)c2ccccc21`, for which the call was inactive.

In the case of `Oc1cn2c(n1)Nc1ccc(Cl)c(Cl)c1C2`, the call was inactive.

With `Cc1ccc(C)c(OCCCC(C)(C)C(=O)O)c1`, the molecule was classed as inactive.

Regarding `O=C1NC(=O)C(c2ccccc2)(c2ccccc2)N1`, the molecule was called inactive.

In the case of `CC(C)C[C@H](NC(=O)[C@H](Cc1ccccc1)NC(=O)c1cnccn1)B(O)O`, the outcome was inactive.

The conditions of another assay: Ebola virus entry cell assay, ratio channel.
In the case of `CN1C(=O)CC(C)(c2ccccc2)C1=O` (stereo unspecified), the outcome was inactive.

As to `C#Cc1cccc(Nc2ncnc3cc(OCCOC)c(OCCOC)cc23)c1`, the AC50 is 8.91 µM (active).

For `Cc1nc(Nc2ncc(C(=O)Nc3c(C)cccc3Cl)s2)cc(N2CCN(CCO)CC2)n1`, the half-maximal activity concentration (AC50) was 28.2 µM (active).

Regarding `O=C(O)CCNC(=O)c1ccc(N=Nc2ccc(O)c(C(=O)O)c2)cc1`, the result was inactive.

Regarding `CC1(C)NC(=O)N(c2ccc([N+](=O)[O-])c(C(F)(F)F)c2)C1=O`, the result was inactive.

In the case of `Nc1ccc(O)c(C(=O)O)c1`, the outcome was inactive.

As for `CC(C)NC[C@@H](O)COc1ccc(CC(N)=O)cc1`, the result was inactive.

With `Cc1ccsc1C(=CCCN1CCC[C@@H](C(=O)O)C1)c1sccc1C`, the outcome was inactive.

For `CCCc1cc(=O)[nH]c(=S)[nH]1`, the result was inactive.

Consider `CN(C)CCC=C1c2ccccc2CCc2ccccc21`, for which the half-maximal activity concentration (AC50) was 11.2 µM (active).

For the molecule `Nc1cccc2c1CN(C1CCC(=O)NC1=O)C2=O` (stereo unspecified), the result was inactive.

On to `CC(c1cc2ccccc2s1)N(O)C(N)=O` (stereo unspecified), for which the result was inactive.

Consider `CCC(C)(C)C(=O)O[C@H]1C[C@@H](C)C=C2C=C[C@H](C)[C@H](CC[C@@H]3C[C@@H](O)CC(=O)O3)[C@H]21`, for which the result was inactive.

Take `COc1cc2nc(N3CCN(C(=O)C4CCCO4)CC3)nc(N)c2cc1OC` (stereo unspecified): the result was inactive.

With `CN(N=O)C(=O)N[C@@H]1[C@@H](O)[C@H](O)[C@@H](CO)O[C@@H]1O`, the result was inactive.

For `COc1ccc2nc(S(=O)Cc3ncc(C)c(OC)c3C)[nH]c2c1` (stereo unspecified), the outcome was inactive.

As for `O=C(CCCCCCC(=O)Nc1ccccc1)NO`, the outcome was inactive.

Regarding `CCN(C)C(=O)Oc1cccc([C@H](C)N(C)C)c1`, the outcome was inactive.

Turning to `CN/C(=C\[N+](=O)[O-])NCCSCc1ccc(CN(C)C)o1`, the result was inactive.

Take `CC(=O)O[C@@]12CO[C@@H]1C[C@H](O)[C@@]1(C)C(=O)[C@H](O)C3=C(C)[C@@H](OC(=O)[C@H](O)[C@@H](NC(=O)OC(C)(C)C)c4ccccc4)C[C@@](O)([C@@H](OC(=O)c4ccccc4)[C@H]21)C3(C)C`: the result was inactive.

With `N=c1nc(N2CCCCC2)cc(N)n1O`, the result was inactive.

`C[C@H]1[C@H](NC(=O)/C(=N/OC(C)(C)C(=O)O)c2csc(N)n2)C(=O)N1S(=O)(=O)O` (stereo in doubt): the result was inactive.

In the case of `CCN(CC)CCOC(=O)C1(C2CCCCC2)CCCCC1`, the AC50 is 15.8 µM (active).

In the case of `CCCCc1nc(Cl)c(CO)n1Cc1ccc(-c2ccccc2-c2nn[nH]n2)cc1`, the outcome was inactive.

For the molecule `Nc1nnc(-c2cccc(Cl)c2Cl)c(N)n1`, the result was inactive.

Consider `Cc1oncc1C(=O)Nc1ccc(C(F)(F)F)cc1`, for which the outcome was inactive.

In the case of `CC[C@@H](CO)NCCN[C@@H](CC)CO`, the outcome was inactive.

Turning to `C#CCN(C)[C@H](C)Cc1ccccc1`, the result was inactive.

As for `CNS(=O)(=O)Cc1ccc2[nH]cc(CCN(C)C)c2c1`, the outcome was inactive.

Consider `C=C[C@H]1CN2CC[C@H]1C[C@@H]2[C@@H](O)c1ccnc2ccc(OC)cc12`, for which the result was inactive.

For the molecule `N[C@@H](Cc1ccc(N(CCCl)CCCl)cc1)C(=O)O`, the result was inactive.

In the case of `Nc1cc(-c2ccncc2)c[nH]c1=O`, the outcome was inactive.

For the molecule `CNC(=O)c1cc(Oc2ccc(NC(=O)Nc3ccc(Cl)c(C(F)(F)F)c3)cc2)ccn1`, the outcome was inactive.

Consider `NC(=O)N1c2ccccc2CC(=O)c2ccccc21`, for which the outcome was inactive.

Consider `Oc1cn2c(n1)Nc1ccc(Cl)c(Cl)c1C2`, for which the outcome was inactive.

In the case of `Cc1ccc(C)c(OCCCC(C)(C)C(=O)O)c1`, the outcome was inactive.

Take `O=C1NC(=O)C(c2ccccc2)(c2ccccc2)N1`: the outcome was inactive.

For `CC(C)C[C@H](NC(=O)[C@H](Cc1ccccc1)NC(=O)c1cnccn1)B(O)O`, the result was inactive.
